This passage reports binding signal results from paper PMC7819943, “Rice protein-binding microarrays: a tool to detect cis-acting elements near promoter regions in rice”.

In all, about 68,000 sequences were measured (“fluorescence intensity (a.u.)”: median about 9,100, highest 2% from about 16,000 on). The sample as a whole holds a higher share of the highest values than the screen did.

In this test the target is OsWRKY34 (Oryza sativa, UniProt Q0JBA9 1-250). The test can be described thus: protein-binding microarray (RPBM); PBS, 2% BSA, 51.3 ng/ul salmon testes DNA, 50 uM zinc acetate, 200 nM TF, 25 C, 1 h; high values mean tight binding. As to conditions: protein: recombinant; tags: N-terminal polyhistidine and DsRed monomer fusion (pET32a); label: CyDye5-dUTP incorporated in the synthesized complementary strand; 3' TTTTT single-stranded linker to array surface; dsDNA, one strand shown. The method, boiled down: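 Ni–NTA purification followed expression in E. coli BL21-CodonPlus of transcription factors fused N-terminally to a polyhistidine tag and DsRed. At 200 nM in PBS with 2% BSA, salmon testes DNA and 50 µM zinc acetate, the protein was incubated for 1 h at 25 °C with a custom Agilent array that had been primer-extended with Cy5-dUTP and blocked with 2% BSA. After washing, the array was read on an Axon 4000B scanner. The binding signal is per-feature fluorescence intensity in arbitrary units.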
Chain of OsWRKY34 (Q0JBA9 entry or part of it): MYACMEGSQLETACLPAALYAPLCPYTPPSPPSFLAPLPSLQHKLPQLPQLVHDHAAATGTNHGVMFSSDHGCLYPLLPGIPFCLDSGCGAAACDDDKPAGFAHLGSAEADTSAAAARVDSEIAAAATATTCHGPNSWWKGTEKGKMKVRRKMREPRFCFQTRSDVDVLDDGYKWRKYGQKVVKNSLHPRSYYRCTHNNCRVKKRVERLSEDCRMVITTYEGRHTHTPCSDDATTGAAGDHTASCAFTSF
Turning to “ATATCTCATACTATCTCTCTTCCGTCGTTCCGTGTTGGCCCGGAGTCACCTAGTGCAG”, the binding signal was 10900 fluorescence intensity (a.u.).
Then “CCTCCGTTTCTATATATTTAATATTGTTGACTTTTTAGCACGGAGTCACCTAGTGCAG”, with 12000 fluorescence intensity (a.u.); and “GCGGCAGGTTTCGGCGGCGGGGCGGGCGGCAGGTGTCGGCCGGAGTCACCTAGTGCAG”, with 20000 fluorescence intensity (a.u.); and “TGCCAAAGCTCTATCCATTTTGCCTCTACTCAATCGTCCACGGAGTCACCTAGTGCAG”, with 10200 fluorescence intensity (a.u.).
Take “TAAGGTTTCTTCTGGGATCATTACATATACCTATATGGTTCGGAGTCACCTAGTGCAG”: the binding signal is 8100 fluorescence intensity (a.u.).
Then “CTACGATACACCGCTTGTTTCTGTTTTTCTTATCTAGGAACGGAGTCACCTAGTGCAG”, with 9180 fluorescence intensity (a.u.).
With “TCACCGGGCGGTCACCGGAGGCGGAGGCGGAGGGAGGGGCCGGAGTCACCTAGTGCAG” the figure was 10200 fluorescence intensity (a.u.); with “CTGTATCCATCCCTAAATATTTGACGCCGTTGACTTTTCTCGGAGTCACCTAGTGCAG”, 25600 fluorescence intensity (a.u.); with “TTGCGTTTTGGGTGGTGAATTTTGATTTTGATTCTTTTTTCGGAGTCACCTAGTGCAG”, 12700 fluorescence intensity (a.u.).
As to “CGCACACCACCGCCTACGTAGTAGCTCTGATCGGCGCTGTCGGAGTCACCTAGTGCAG”, the binding signal is 8250 fluorescence intensity (a.u.).
As to “ATTGTTCATTTGTCGTTCCATTACATGTAACTTCACTTCACGGAGTCACCTAGTGCAG”, the binding signal was 17000 fluorescence intensity (a.u.).
On to “CCATTCCTCTGTTTACCTCTGCTCTGTATACATACTCCGGCGGAGTCACCTAGTGCAG”, for which the binding signal is 9220 fluorescence intensity (a.u.).
As for “GGGCGGAGCGGGGCGGAGGGAGAGGAGGGAGAGGAGGGAGCGGAGTCACCTAGTGCAG”, the binding signal is 8480 fluorescence intensity (a.u.).
Regarding “CCGCCATGTGGGCCCCACCTCGCCGCCTCCGCTCCACTCTCGGAGTCACCTAGTGCAG”, the binding signal is 13600 fluorescence intensity (a.u.).
On to “TCGTCGGCGTCGCGTTCACGGCCGCCGTGGCCGTGGCCGTCGGAGTCACCTAGTGCAG”, for which the binding signal is 16500 fluorescence intensity (a.u.).
For “ATGTATGCACGATGTGAGTGTCCGTGTTTGTAATGTGTTTCGGAGTCACCTAGTGCAG”, the binding signal was 11300 fluorescence intensity (a.u.).
Turning to “CCAATATCACGTTGTCCTAGCTCTGCCAACGACTTCATCTCGGAGTCACCTAGTGCAG”, the binding signal was 8320 fluorescence intensity (a.u.).
With “TTTGCAACATTTGATTACTCGTCTTATTTAATTTTTTTTTCGGAGTCACCTAGTGCAG” the figure was 8230 fluorescence intensity (a.u.); with “CCCGACCCAAACCTCACCGCCGCCGTCGCCGTTGCCGCCGCGGAGTCACCTAGTGCAG”, 8310 fluorescence intensity (a.u.).
In the case of “CTTCTAAACATAGCTTCCACAATCGTCTCCGGGCCCTTCTCGGAGTCACCTAGTGCAG”, the binding signal is 8320 fluorescence intensity (a.u.).
For the sequence “TTAATTACTTCCTTTTCTTTTCTTTTCTTTTCCTTTTTTTCGGAGTCACCTAGTGCAG”, the binding signal was 8110 fluorescence intensity (a.u.).
As for “TGCTTGTGGTTTGTATGGAGTTTGGGTGAAGTGTCACGTACGGAGTCACCTAGTGCAG”, the binding signal is 9660 fluorescence intensity (a.u.).
“AGAGGGATGGGTGTTTGATTGGAGTGGGTTGGGAGCCATGCGGAGTCACCTAGTGCAG”: the binding signal was 9390 fluorescence intensity (a.u.).
On to “GTTATCAGCTTTTCTTTTTTTTTTGAAATTTCAGATTATTCGGAGTCACCTAGTGCAG”, for which the binding signal is 8980 fluorescence intensity (a.u.).
As to “CAGCCCACCGCCGCATCCTCGCAACCACTGTCTCGCTCTCCGGAGTCACCTAGTGCAG”, the binding signal is 17000 fluorescence intensity (a.u.).
For the sequence “TAGTACAATGGGTGCCCTCAACGGAATAAACCGCTATACCCGGAGTCACCTAGTGCAG”, the binding signal is 37000 fluorescence intensity (a.u.).
For “CTTCGTTCGTTGGATTCGCTCTCGCGCGCCGCCGCCGCCGCGGAGTCACCTAGTGCAG”, the binding signal was 11200 fluorescence intensity (a.u.).
“TTTGTCAATTGATGTATACATATGTGCTTTGTGTTCCTACCGGAGTCACCTAGTGCAG”: the binding signal was 11100 fluorescence intensity (a.u.).
Consider “CAAGTTATTGACTTTTGGTCATGATGTTACTATTCATCTTCGGAGTCACCTAGTGCAG”, for which the binding signal is 9120 fluorescence intensity (a.u.).
As for “TTTTGCTACTCCTTCGTTCTCAGTATCCAAATTTAAATTTCGGAGTCACCTAGTGCAG”, the binding signal was 9900 fluorescence intensity (a.u.).
With “CCCACGCAGATCTCCGCTTTTTCCCGGCGGCAACCACGCCCGGAGTCACCTAGTGCAG”, the binding signal was 10200 fluorescence intensity (a.u.).
For the sequence “GTTTTTTTTTTTCCTTTCACTTCCTTCCTGGGCTTTATTTCGGAGTCACCTAGTGCAG”, the binding signal was 17300 fluorescence intensity (a.u.).
Turning to “TGACATGGTTGTTAGGGTTTGCGAGCAAATTTTCGTGGGGCGGAGTCACCTAGTGCAG”, the binding signal is 10100 fluorescence intensity (a.u.).
With “TGCCCGACTTGGCTTTCTCCTCCTCTCTCCTCCCGCAACCCGGAGTCACCTAGTGCAG” the figure was 8600 fluorescence intensity (a.u.).
In the case of “GCGGCGCGGTGCGCTCGGGTGGGGCCGGTCGACGTCTGCACGGAGTCACCTAGTGCAG”, the binding signal was 8120 fluorescence intensity (a.u.).
Turning to “ATCTTTGCCAAAATTTTTCTACTAGTATAATACTATCTCCCGGAGTCACCTAGTGCAG”, the binding signal was 8420 fluorescence intensity (a.u.).
For the sequence “GTTTATTGTATTTGGAGTAAGTGATTGTAACTTTTTTTTACGGAGTCACCTAGTGCAG”, the binding signal was 9200 fluorescence intensity (a.u.).
Regarding “TGGTGGTGGTTGTGGTTGGGTTGGTGTCTGTCTTTTGTACCGGAGTCACCTAGTGCAG”, the binding signal was 16300 fluorescence intensity (a.u.).
“ACTCACAGAAAGCGTCGGGGCGGGTCTGGGAGGGCTTGCGCGGAGTCACCTAGTGCAG”: the binding signal is 9140 fluorescence intensity (a.u.).
“TCTCGCCACCTTCGCCTCCATCTCATCGACCGCCCACTTCCGGAGTCACCTAGTGCAG”: the binding signal is 12800 fluorescence intensity (a.u.).
Then “CCGTGGGCCAGACCTTTTTCTTCGACGCTAGACCTGACTACGGAGTCACCTAGTGCAG”, with 9780 fluorescence intensity (a.u.); and “CGCTTCCATCTCTCTCTGTCTCTCTTCTTTTTGACCTCTTCGGAGTCACCTAGTGCAG”, with 11900 fluorescence intensity (a.u.); and “CTTCTTCTTGTCCTGCGCAACCGATGGGCGGGTTCTTGATCGGAGTCACCTAGTGCAG”, with 18800 fluorescence intensity (a.u.).
Take “CTCCCGTCAGTTGACCGTGTGTTGACCGTTAATTCTCAAGCGGAGTCACCTAGTGCAG”: the binding signal is 17500 fluorescence intensity (a.u.).
As for “AACAAACCAACCTAGGATACTACTGTCAATTTTCACAACCCGGAGTCACCTAGTGCAG”, the binding signal is 9280 fluorescence intensity (a.u.).
For the sequence “CATGTGCTAAAAAGTCAACGGTATCAAACATTTTTAAACGCGGAGTCACCTAGTGCAG”, the binding signal was 15800 fluorescence intensity (a.u.).
